SMILES strings stand for the structures. This is part of a sample that, as a whole, favours compounds with a hit. Of some 83,000 tested, about 20% had one in any assay.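 Compound tested at a single concentration for 48 hours in 96-well plates; a percent growth value below 10 was scored as active.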 Calls of active or inactive are those of the source.

This experiment deals with KM12 colon. In words: NCI-60 one-dose screen, 48 h (100 = growth as untreated, 0 = no growth, -100 = all killed). To be noted: 10 µM unless noted. The method, then: Growth inhibition of the KM12 human tumor cell line is measured as a screen for anti-cancer activity. Cells are grown in 96 well plates and exposed to the test compound for 48 hours. Compounds are tested at a single concentration, which is 10^-5 M for most compounds. The reported endpoint is percent growth (GI% or GIPRCNT), where numbers from 0 - 100% represent growth inhibition, and numbers from -100% - 0 represent cell death. For example, a value of 40 represents 60% growth inhibition. A value of 0 means no net growth occurred over the course of the experiment. A value of -40 indicates 40% of cells at the beginning of the experiment died by the end of the experiment. A value of -100 means all cells are dead at the end of the experiment.
NCI-60 Human Tumor Cell Lines Screen was performed using the standard one-dose NCI protocol, which is described in more detail at https://dtp.cancer.gov/discovery_development/nci-60/default.htm.
Compounds with GIPRCNT values below 10 were considered active. Activity score was based on GIPRCNT using the following formula: […]
Score is 0 for GIPRCNT values of 100 or above, 50 for GIPRCNT values of 0, and 100 for GIPRCNT values of -100.
With `CC(=O)[C@H]1CC[C@H]2[C@@H]3CC[C@H]4CC=CC[C@]4(C)[C@H]3CC[C@]12C`, the growth is 113% (inactive).
Regarding `CCN(CC)CCCC(C)Nc1cnc(C(=O)Nc2ccc(Cl)c3cccnc23)cn1` (stereo not given), the growth is 30.3% (inactive).
On to `Cc1nc2ccc(Nc3nc(N4CCOCC4)nc(N4CCN(C)CC4)n3)cc2n1Cc1ccccc1`, for which the growth was 93.2% (inactive).
For the compound `C=CCn1c(C)nc2cc(Nc3nc(N4CCOCC4)nc4nc[nH]c34)ccc21`, the growth was 101% (inactive).
Then `COc1cc2nccc(Oc3ccc(NC(=O)C4(C(=O)Nc5c(F)cc(F)cc5F)CC4)cc3)c2cc1Oc1ccc(N)cn1`, with 15.5% (inactive); and `COc1ccc(NC(=O)C2c3ccccc3C(=O)N(CC(C)C)C2c2cccs2)cc1` (stereo not given), with 97.5% (inactive).
Consider `COc1cc(C2CC(c3ccc(Cl)cc3)=NN2C=O)ccc1OS(=O)(=O)c1ccc(C)cc1` (stereo not given), for which the growth was 93.4% (inactive).
Then `N#Cc1c(N)n(C2OC(CO)C(O)C2O)c2ncnc(N)c12` (stereo not given), with -3.95% (active).
To `O=C(CCc1nc2sc3c(c2c(=O)[nH]1)CCC3)NCc1cn(-c2ccccc2)nc1-c1ccccc1` belongs 85.3% (inactive).
To `O=C1c2ccccc2C2N1CCC1CCc3ccccc3N12` (stereo not given) belongs 108% (inactive); to `Cc1[nH]n(C(=O)c2ccncc2)c(=O)c1N=Nc1ccc(O)c(C(=O)O)c1`, 104% (inactive).
On to `COc1cc2c(cc1OCCCOc1cc3c(cc1OC)C(=O)N1CCC[C@H]1C=N3)C=CC(C)(C)O2`, for which the growth is 109% (inactive).
For `Clc1ccc(Nc2ncnc3c2sc2ncccc23)cc1`, the growth was 56.2% (inactive).
Regarding `C#CC[C@@H]1C[C@]2(C)[C@H]3CC=C4[C@H]5[C@@H](C)[C@H](C)CC[C@]5(C(=O)NCCCCCCCCN)CC[C@@]4(C)[C@]3(C)CC[C@H]2C(C)(C)[C@H]1OC(C)=O`, the growth was 0.426% (active).
To `COc1ccc2c(c1)N(CCO)C1=C(C(=O)OC1)C2c1cccc(Br)c1` (stereo not given) belongs -31.2% (active); to `O=C1C=CC(=O)N1CO`, 128% (inactive).
In the case of `COc1ccc(/C(=C\c2cc(OC)c(OC)c(OC)c2)C(=O)Nc2nc3ccc(Cl)cc3s2)cc1`, the growth is 94.2% (inactive).
To `CCN(CC)CCNc1c(C)cc(CO)c(Cl)c1C` belongs 113% (inactive); to `COc1cc(/C=C/c2ccc3c(Br)cc(Br)c(O)c3n2)ccc1O`, 20.8% (inactive); to `Cc1nn(-c2ccc(Cl)cc2)c(=O)n1CCN1CCOCC1`, 81.3% (inactive).
In the case of `COc1ccc(C(=O)c2cc(C)c(OC)c(C)c2)cc1OC(=O)CCl`, the growth was 12.2% (inactive).
Then `Fc1ccc(-c2ccnc3nc(-c4ccncc4)nn23)cc1`, with 99.8% (inactive); and `Cc1cc(C)c2c(n1)sc1c(Nc3ccc(Cl)cc3Cl)ncnc12`, with 49.8% (inactive); and `Nc1ncnc2c1N=C(c1ccc(F)cc1)CC(c1sc(Cl)nc1Cl)N2` (stereo not given), with 105% (inactive).
In the case of `CNC(=O)c1ccccc1Sc1ccc2c(/C=C/c3ccccn3)n[nH]c2c1`, the growth was 17.2% (inactive).
Take `CCCCn1c(C)nc2ccc(Nc3nc(Cl)nc4nc[nH]c34)cc21`: the growth is 77.5% (inactive).
To `Cc1nc2n[nH]c(N)c2nc1C` belongs 106% (inactive); to `CC[C@H](Nc1nc(N)nc(C2CC2)c1C#N)c1nc2cccc(NCc3ccc(C(=O)NO)cc3)c2c(=O)n1-c1ccccc1`, 8.71% (active); to `Clc1ccccc1Nc1nnc(-c2ccncc2)s1`, 107% (inactive).
Then `CC1C2CCC(C2)C1COCCOCCO` (stereo not given), with 110% (inactive); and `COc1cc2cc(C(=O)Nc3ccccc3)c(N)nc2cc1OC`, with -52% (active); and `CCCCCCCCNC(C)C(O)c1ccc(SC(C)C)cc1` (stereo not given), with -72.1% (active).
To `Nc1nc2c(c3ncccc13)C(c1ccccc1)Cc1ncccc1-2` (stereo not given) belongs 50.4% (inactive); to `COc1cc2nccc(Oc3ccc(NC(=O)C4(C(=O)Nc5ccc(F)cc5)CC4)cc3)c2cc1O`, 22.5% (inactive).
As to `Cc1n(Cc2ccc3ccccc3n2)cc[n+]1Cc1ccc2ccccc2c1`, the growth was 5.21% (active).
To `Fc1cnccc1-c1nc2ccc3[nH]ncc3c2c2c1CCCC2` belongs 18.4% (inactive).
For `C#CC[C@@H]1C[C@]2(C)[C@H]3CC=C4[C@H]5[C@@H](C)[C@H](C)CC[C@]5(C(=O)NCCCN5CCN(CCCN)CC5)CC[C@@]4(C)[C@]3(C)CC[C@H]2C(C)(C)[C@H]1OC(C)=O`, the growth was 1.28% (active).
As for `CN1CCN(Cc2ccc(NC(=O)c3cncc(C#Cc4ncc5ccccn45)c3)cc2C(F)(F)F)CC1`, the growth was 4.65% (active).
With `Cc1ccc(NC(=O)c2[nH]c(SCCN(C)C)nc2-c2ccc(F)cc2)cc1Nc1ccc2ncn(C)c(=O)c2c1`, the growth was 49.6% (inactive).
For the compound `COc1cc(Nc2ccnc3ccc(Br)cc23)cc(OC)c1OC`, the growth is 21% (inactive).
